The results in this text go back to PubChem BioAssay (NCATS).

The nature of assay [1]: KB-8-5-11 P-gp reporter qHTS against the NCATS DSHEA and TCM libraries (AID 1919977). Note: 0% is about no effect. The method, boiled down: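 CellTiter-Glo luminescence measured viability after ~72 h exposure (37C, 5% CO2) of KB-8-5-11 cervical adenocarcinoma cells overexpressing P-gp. Colchicine was omitted during assay. Substances were tested as titrations.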
Assay [2] in a line: qHTS Counterscreen for compound interference against the NCATS DSHEA and TCM libraries (AID 1919978).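 Note: compounds preincubated with 1 µM D-luciferin or buffer before detection reagent; % of control where 0% means no effect.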 The conditions noted are these: firefly luciferase detection reagent interference, luminescence. The method, boiled down: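 With 1 uM D-luciferin or phosphate buffer only, compounds at final 19.5 nM–39.8 uM were incubated for 15 min at room temperature. Luciferase detection reagent was then added, and luminescence was measured after a further 30 min at room temperature.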

Assay [3] can be described thus: Dual reporter qHTS for agonist of Pregnane X Receptor (hPXR) against the NCATS DSHEA and TCM libraries: Fluorescence readout (AID 1920058). Note: 0% is about no effect. The method, boiled down: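 In this qHTS counter-read, reporter-bearing HepG2 cells in charcoal-stripped serum received substances for approximately 24 h before viability was assessed fluorometrically with CellTiter-Fluor.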
Assay [4] concerns the target Nuclear receptor subfamily 1 group I member 2 (Homo sapiens) (UniProt O75469). In words: Dual reporter qHTS for agonist of Pregnane X Receptor (hPXR) against the NCATS DSHEA and TCM libraries: Luminescence readout (AID 1920059). Note: 0% is about no effect. The method, boiled down:
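Luminescent PXR reporter read (ONE-Glo) after a CellTiter-Fluor viability read, following 24 h, 37C treatment of HepG2 cells stably carrying hPXR-Luc.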

Assay [5] shares this target. In words: Dual reporter qHTS for antagonist of Pregnane X Receptor (hPXR) against the NCATS DSHEA and TCM libraries: Luminescence Readout (AID 1920060).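 Note: HepG2 cells carrying hPXR luciferase reporter stimulated with rifampicin at 2 µM; 0% is about no effect.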 The source says: Assay Development and Screening Technology Laboratory (ADST)
National Center for Advancing Translational Sciences (NCATS), Rockville, MD
National Institute of Health (NIH), Bethesda, Maryland
Dietary Supplements and Natural Products have minor oversight of their safety and efficacy. We assembled a collection of Dietary Supplements and Natural Products (DSNP) as well as Traditional Chinese Medicinal (TCM) Plant extracts, which were screened against an in vitro panel of assays, including a liver cytochrome p450 enzyme panel, CAR/PXR signaling pathways, and P-gp transporter assays, to assess their activity. This pipeline facilitated the interrogation of Natural Product-Drug Interaction (NaPDI) through prominent metabolizing pathways. In addition, we compared the activity profiles of the DSNP/TCM substances with those of an approved drug collection. Many of the approved drugs have well-annotated mechanisms of action (MOA) while the MOAs for most of the DSNP and TCM samples remain unknown. Based on the premise that compounds with similar activity profiles tend to share similar targets or MOA, we clustered the library activity profiles to identify overlap with the NCATS Pharmaceutical Collection to predict the MOAs of the DSNP/TCM substances. Overall, we highlight four significant bioactivity profiles (measured by p-values) as examples of this prediction. To assess broad cytotoxicity, we employed screening against a HepG2 cell line. In addition, transporter-mediated drug interactions are utilized in the characterization of DDIs using a P-glycoprotein (P-gp) assays. To profile potential P-gp activity, a differential cell viability was measured against two cell lines: a parental KB-3-1 human cervical adenocarcinoma cell line and the drug-resistant subline KB-8-5-11 that overexpresses P-gp.
To this end, we profiled both collections for potential CAR and/or PXR activity, employing a previously published 1536-well qHTS assay.
[1] […]
8; Read; Fluorescence; ViewLux plate reader. […]
11; Read; Luminescence; ViewLux plate reader. […]

Assay [6] is described as follows: Dual reporter qHTS for antagonist of Pregnane X Receptor (hPXR) against the NCATS DSHEA and TCM libraries: Fluorescence Readout (AID 1920061). Note: 0% is about no effect. The method, boiled down: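 hPXR-Luc HepG2 cells exposed 24 h at 37 C to compounds with 2 uM rifampicin in antagonist mode; luciferase luminescence measured by ONE-Glo, with CellTiter-Fluor viability read beforehand.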
The nature of assay [7]: qHTS profiling for inhibitors of Plasmodium falciparum proliferation (AID 504749).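 Note: 0% = DMSO vehicle and full inhibition = artemisinin control; nearly all actives have a fitted effect of over 60% in size.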 The following applies: P. falciparum in erythrocytes, SYBR Green DNA, 72 h. An outline of the steps:
(§1)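 In a 72 h erythrocytic culture (37 C, humidified, 5% CO2) at 2.5% hematocrit and 0.3% starting parasitemia, compounds were tested; SYBR Green I in detergent lysis buffer stained parasite DNA overnight.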

Assay [8] deals with 3D7. The assay is described as above. The following applies: P. falciparum in erythrocytes, SYBR Green DNA, 72 h; series mostly up to 28.7 µM. An outline of the steps:
as §1

Assay [9] deals with 7G8. The assay is described as above. The following applies: P. falciparum in erythrocytes, SYBR Green DNA, 72 h; series mostly up to 28.7 µM. The method, boiled down: as §1
Assay [10] is described as follows: qHTS drug screen for cell cycle checkpoint inhibitors in PARPi-resistant BRCA-mutant ovarian cancer cell lines. (AID 1963452; calls by dose curve). The following applies: PEO1/OlaR viability, CellTiter-Glo luminescence, 96 h, stronger effect = lower value. An outline of the steps: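 PEO1, PEO4 and PEO1/OlaR ovarian cancer cells, 600 per well, exposed 96 h at 37C to a dilution series. Viability read by CellTiter-Glo luminescence, normalized to DMSO and empty wells; activity summarized as Z-AUC.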

The mark [11] stands for this setting: at 28.7 µM (top of the series), parasite line A.
Where [12] appears, read: at 28.7 µM (top of the series), parasite line B.
[13] abbreviates: measured here: PEO1 parental Z-AUC.

Records with an inconclusive call do not appear. Active and inactive are the calls of the source. Unless noted, calls come from the whole dose curve; as a rule, active = well fitted curve in the direction sought with a large enough effect; inconclusive = small, poorly fitted or top-dose-only effect, or another doubt; inactive = no such curve, though single readings can be large; an effect the other way counts as inactive or inconclusive.

Nuclear receptor subfamily 1 group I member 2 (Homo sapiens), sequence (O75469 whole entry, looked up): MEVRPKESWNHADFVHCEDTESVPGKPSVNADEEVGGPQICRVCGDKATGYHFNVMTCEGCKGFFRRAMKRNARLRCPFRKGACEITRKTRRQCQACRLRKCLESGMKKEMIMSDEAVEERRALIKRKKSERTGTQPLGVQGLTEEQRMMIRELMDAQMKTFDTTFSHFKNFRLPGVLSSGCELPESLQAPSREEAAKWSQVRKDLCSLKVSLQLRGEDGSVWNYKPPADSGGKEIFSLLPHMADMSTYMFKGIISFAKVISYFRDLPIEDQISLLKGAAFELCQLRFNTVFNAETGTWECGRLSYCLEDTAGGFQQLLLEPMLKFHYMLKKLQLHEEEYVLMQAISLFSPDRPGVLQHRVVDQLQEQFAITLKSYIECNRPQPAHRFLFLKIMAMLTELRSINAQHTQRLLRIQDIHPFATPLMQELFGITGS

Consider `O=C/C=C/c1ccccc1`, for which the compound was classed as inactive in [1], in [3], in assay [4], in assay [5] and in assay [6]. In addition, the max response in [2] was 1.86% (inactive). Besides, the activity, negative = inhibition in [7] (setting [11]) was 8.58% (inactive); in [7] (setting [12]), -11% (inactive). In addition, the Potency result in assay [8] and in [9] was “inactive” in each case.

Consider `c1ccc2sc(SNC3CCCCC3)nc2c1`, for which the activity, negative = inhibition is 7.11% (inactive) in assay [7] (setting [11]) and 2.42% (inactive) in assay [7] (setting [12]). Moreover, the Potency result in assay [8] is “inactive”.

Turning to `CCN(CC)C(=O)/C(Cl)=C(\C)OP(=O)(OC)OC`, the activity, negative = inhibition in assay [7] (setting [11]) was -6.34% (inactive); in assay [7] (setting [12]), 3.3% (inactive). The Potency result in assay [8] is “inactive”.

For `C[C@]12CC[C@H]3[C@@H](CC[C@@]45O[C@@H]4C(O)=C(C#N)C[C@]35C)[C@@H]1CC[C@@H]2O`, the Z-AUC is 0.0842 (inactive) in [10], 0.943 in assay [10] (setting [13]) and 0.794 in [10] (measured here: PEO4 Z-AUC).

With `COC1=CC(=O)O[C@@H](/C=C/c2ccccc2)C1`, the call in [1], in assay [3], in [4], in [5] and in [6] was inactive. For the same compound, the max response in assay [2] is -0.203% (inactive).

`c1cc2c(c(NC3=NCCN3)c1)CCCC2`: the activity, negative = inhibition in assay [7] (setting [11]) was -15.6% (inactive); in [7] (setting [12]), -7.85% (inactive). Besides, the Potency result in assay [8] was “inactive”.

On to `C/C(O)=C(\C#N)C(=O)Nc1cc(Br)ccc1Br`, for which the Z-AUC in [10] is -0.13 (inactive); in assay [10] (setting [13]) it was 0.336; in assay [10] (measured here: PEO4 Z-AUC), 0.627.

For the compound `CCCC(C)(COC(N)=O)COC(=O)NC1CC1` (stereo unspecified), the activity, negative = inhibition in [7] (setting [11]) is 8.1% (inactive); in [7] (setting [12]), 1.21% (inactive). Further, the Potency result in assay [8] is “inactive”.

With `CCC(=O)O[C@@](Cc1ccccc1)(c1ccccc1)[C@@H](C)CN(C)C`, the activity, negative = inhibition is -5.92% (inactive) in assay [7] (at 12.8 µM (top of the series), parasite line A) and -0.756% (inactive) in assay [7] (at 12.8 µM (top of the series), parasite line B). For the same compound, the Potency entry in assay [8] is “inactive”.

Consider `OC(c1ccccc1)(c1ccccc1)C1CN2CCC1CC2` (stereo unspecified), for which the activity, negative = inhibition in assay [7] (setting [11]) is 2.79% (inactive); in [7] (setting [12]) it was -0.359% (inactive). Also, the Potency entry in assay [8] is “inactive”.

As to `CC1=C2C[C@H]3[C@@H](CC=C4C[C@@H](O)CC[C@@]43C)[C@@H]2CC[C@]12O[C@@H]1C[C@H](C)CN[C@H]1[C@H]2C`, the Z-AUC in assay [10] is -0.41 (inactive); in assay [10] (setting [13]) it was -0.348; in [10] (measured here: PEO4 Z-AUC), -0.0838.

Consider `CCCCCCCCOC(=O)c1ccccc1C(=O)OCCCCCCCC`, for which the values for the activity, negative = inhibition in assay [7] (setting [11]) and in [7] (setting [12]) were 10.9% (inactive) and -23.5% (inactive), respectively. Further, the Potency result in assay [8] is “inactive”.

On to `CCOc1ccccc1-n1c(C(C)N2CCN(C(=O)COc3ccc(Cl)cc3)CC2)nc2ccccc2c1=O` (stereo unspecified), for which the results for the Z-AUC in [10], in assay [10] (setting [13]) and in [10] (measured here: PEO4 Z-AUC) were 0.23 (inactive), 0.347 and -0.0275, respectively.

In the case of `CC(=O)O[C@H]1CC[C@H]2[C@@H]3CCC4=CC(=O)CCC4=C3C=C[C@]12C`, the activity, negative = inhibition is 4.1% (inactive) in assay [7] (setting [11]) and 0.383% (inactive) in assay [7] (setting [12]). Moreover, the Potency entry in assay [8] was “inactive”.

As for `O=Cc1ccco1`, the compound was classed as inactive in [1], in assay [3], in assay [5] and in [6]. The max response in [2] was -3.87% (inactive). In addition, the figures for the activity, negative = inhibition in assay [7] (setting [11]) and in assay [7] (setting [12]) were -15.5% (inactive) and 9.74% (inactive), respectively. For the same compound, the Potency entry in assay [8] and in assay [9] was “inactive” each time.
